From PubChem BioAssay (NCI)
About 79,000 compounds went through this panel and 15% of them were active in at least one assay; those are over-represented in the sample as a whole. Unmarked numbers belong to inactive results. Calls of active or inactive are those of the source. Rule as the data show it: active = growth inhibition above about 70%; inactive = the rest.

How the values were obtained:
[1] = NCI Yeast Anticancer Drug Screen. Data for the rad50 strain (AID 155);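 also: 0% = growth of vehicle-only cultures of the same strain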; conditions: S. cerevisiae rad50 strain growth inhibition; at 50.0 µM; hits give high values
Method in brief: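 Cells are treated with compound, grown, and their growth is then scored against vehicle-only cultures of the same repair-deficient yeast strain.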

[2] = NCI Yeast Anticancer Drug Screen. Data for the mec2-1 strain (AID 157); conditions: S. cerevisiae mec2-1 strain, at 50.0 µM, hits give high values
Method in brief: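 Readout is yeast growth inhibition, normalised to vehicle-treated controls, in the mec2-1 strain exposed to compound.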

[3] = NCI Yeast Anticancer Drug Screen. Data for the sgs1 mgt1 strain (AID 161);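 also: 0% = growth of cultures given vehicle only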; conditions: S. cerevisiae sgs1 mgt1 strain, at 50.0 µM, hits give high values
Method in brief: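 Percent growth inhibition was derived by comparing compound-exposed mutant yeast with vehicle-exposed cultures. The strain carries alterations in DNA damage repair.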

[4] = NCI Yeast Anticancer Drug Screen. Data for the cln2 rad14 strain (AID 165);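 also: 0% = growth equal to vehicle treated cultures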; conditions: S. cerevisiae cln2 rad14 strain, at 50.0 µM, hits give high values
Method in brief: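 Relative to vehicle controls, growth inhibition of compound-treated cln2 rad14 yeast was recorded.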

[5] = NCI Yeast Anticancer Drug Screen. Data for the bub3 strain (AID 167); conditions: S. cerevisiae bub3 mutant strain, at 50.0 µM, hits give high values
Method in brief: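 Part of a panel of yeast mutants defective in DNA damage repair or cell cycle regulation. Each strain is grown with compound, and inhibition is calculated relative to solvent-treated cultures.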

[6] = NCI Yeast Anticancer Drug Screen. Data for the mlh1 rad18 strain (AID 175); conditions: S. cerevisiae mlh1 rad18 strain growth inhibition; at 50.0 µM; hits give high values
Method in brief: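 Test agents were incubated with a yeast strain of defined genotype (DNA damage repair defect). Inhibition of growth was derived by comparison with vehicle-exposed cultures.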

Row | SMILES | growth inhibition [1] | growth inhibition [2] | growth inhibition [3] | growth inhibition [4] | growth inhibition [5] | growth inhibition [6]
1 | CCOC(=O)COc1c(C)cccc1Cl | 4.2% | 0.6% | -0.25% | -28.9% | -23.6% | -24.6%
2 | CC(=O)OC/C(=C/C#N)C1CCC2C3CCC4CC(OC(C)=O)CCC4(C)C3CCC12C (centres undefined) | 47% | 30.7% | 45.5% | 40% | 21.5% | 57.5%
3 | NC1=NN(S(=O)(=O)c2ccc(Cl)cc2)CC1 | -14.7% | -6.25% | -8.75% | -21.7% | -3.3% | 5.95%
4 | CCCCCc1cc(O)cc2c1Oc1cc(O)cc(C(=O)CCCC)c1C(=O)O2 | 4% | -17.2% | 8.6% | -9.9% | -9.4% | -14.2%
5 | CCCC(C)C(O)CC (centres undefined) | -27.1% | -28.9% | 7.45% | 13.3% | -19.5% | -10%
6 | COc1ccc(-c2cc(-c3ccccc3)n[nH]2)cc1 | 24% | 27.7% | 43.8% | -13.9% | 47.9% | 33.4%
7 | COc1cc(C2c3cc4c(c(OS(=O)(=O)O)c3CC3COC(=O)C32)OCO4)cc(OC)c1OC (centres undefined) | 6.3% | 3.5% | -18.9% | -14.4% | 15% | 7.4%
8 | NC(=NCc1ccncc1)N/N=C\c1ccnc2ccccc12 | 4.15% | 10.9% | 7.75% | -13.7% | -9.5% | 7.75%
9 | CNC(=O)Sc1ccc([N+](C)(C)C)cc1 | 9.8% | 0.1% | 19.8% | -7.5% | 18.8% | 30.3%
10 | O=[N+]([O-])c1ccc(OCc2ccccc2)c(Cl)c1 | -4.2% | 17.1% | 25.9% | -13.8% | 46.3% | 30.4%
11 | O=C(On1nnc2ccccc2c1=O)c1ccccc1 | 29.7% | 20.4% | 22.8% | -7.25% | -3.25% | 12.8%
12 | CC1=C(C(=O)Nc2cccc3c2C(=O)NC3=O)CC(C(=O)Nc2cccc3c2C(=O)NC3=O)=C(C)N1 | -51% | -18.6% | -6.15% | -25.8% | -10.9% | -25.8%
13 | O=C1C(c2ccccc2)=C(c2ccccc2)/C1=C\c1ccc(Cl)cc1Cl | 7.4% | -5.9% | -13.9% | -8.9% | 5.5% | -13.8%
14 | COc1cccc(CSCC(=O)O)c1 | -9.3% | -26.5% | -44.2% | 7.25% | -17.6% | -1.6%
15 | O=C1c2cn[nH]c2C(c2ccccc2)N1c1ccccc1 (centres undefined) | 44.1% | 6.8% | 22.6% | 24.3% | 27.9% | 38.9%
16 | COc1cc2c[n+](C)c3c4ccccc4ccc3c2cc1OC | 40.4% | 55.2% | 18.9% | 2.75% | 22.2% | 38.5%
17 | O=c1[nH]nc(Sc2ccccc2)c2nncn12 | 15.7% | -1.05% | -5.45% | -16.6% | -4.7% | 24.6%
18 | Cc1c([N+](=O)[O-])cc(C(C)(C)C)c(OC(=O)C(Cl)(Cl)Cl)c1[N+](=O)[O-] | 58.3% | 72.5% (active) | 73.9% (active) | 78.8% (active) | 88.9% (active) | 72.8% (active)
19 | NCCSSCCCCSSCCN | -8.95% | -0.7% | -13.7% | -43.2% | -1.2% | -1.9%
20 | Nc1cc2c(cc1Cl)-c1cc(Cl)ccc1C2=O | 5.7% | -9.65% | -2.2% | -24.4% | -8.5% | -8.5%

Row | SMILES | growth inhibition [1] | growth inhibition [2] | growth inhibition [3] | growth inhibition [4] | growth inhibition [5] | growth inhibition [6]
21 | Clc1cnc(/N=C/c2ccc(/C=N/c3ncc(Cl)cc3Cl)cc2)c(Cl)c1 | 13% | -21.8% | 6.05% | 10% | -5.8% | 16.4%
22 | Oc1cccnc1I | 24.4% | 3.1% | 18.5% | 19.5% | 18% | 10.2%
23 | Nc1on(C(=O)c2ccccc2)c(=O)c1Cc1ccccc1 | -19.2% | 3.6% | 15.9% | -36% | 2.25% | -2.1%
24 | COC(=O)C(O)CC1=CC[C@@H]2CC=C[C@H]12 (some centres undefined) | 27.7% | 1.7% | 13.7% | 3.7% | 27.5% | -7.65%
25 | CCC(C)(O)C#CC#CC(C)(O)CC (centres undefined) | 17.2% | -22.2% | 22.1% | 16.6% | -5.35% | 22.1%
26 | NNC(=S)N/N=C\c1ccnc2ccccc12 | 9.05% | 2.85% | 36.6% | 28.7% | 30.2% | 23.4%
27 | CC(=O)Nc1ccc(-c2nnc(SCC(=O)Nc3cccc(C)c3)o2)cc1 | 5.2% | 14.7% | 32% | 24% | 9.7% | -7.75%
28 | Cc1ccc(Br)c2c1CCC2=O | 1.85% | -5.05% | 0.9% | -52.5% | -23% | 1.65%
29 | O=C(O)C1C=CC2OC2C1C(=O)O (centres undefined) | 2.9% | -28.2% | -5.95% | -31.9% | 1.1% | 4.7%
30 | C=NNC(=O)c1ccncc1 | -10.4% | -6.1% | 6.4% | -37.5% | 12.8% | 5.9%
31 | ClCC1=NC2C(Cl)C(Cl)C(Cl)C(Cl)C2N1 (centres undefined) | 87.8% (active) | 77% (active) | 94.7% (active) | 87.5% (active) | 75.9% (active) | 94% (active)
32 | Nc1nc2c(N)cc(C(F)(F)F)cc2nc1-c1ccccc1 | -38.2% | -17.2% | -1.9% | 7.95% | -6.25% | -12.4%
33 | c1ccc(-c2cc3c(nn2)[nH]c2ccccc23)cc1 | 14.4% | -1.95% | -2.25% | -30.2% | -15.8% | 8.9%
34 | CNc1nc(N(C)C)nc(N(C)C)n1 | 25.2% | 16.9% | 15.6% | 28.9% | 26.8% | 26.6%
35 | CCCCC1(C(=O)NC(=Nc2ccccc2)Nc2ccccc2)CCOC1=O (centres undefined) | 4.3% | 8.15% | -2.55% | -11.9% | -2.95% | 4.9%
36 | OC1c2ccccc2CCCC1N1CCCCC1 (centres undefined) | 41% | 5.35% | 27.8% | 6.75% | 12.1% | 16.9%
37 | COc1ccc2c(CCNC(C)=O)c(C(C)=O)[nH]c2c1 | -9.65% | -3.25% | 12.4% | 15.5% | -12.3% | 36.1%
38 | COc1cccc(NCNC2Nc3ccccc3N2)c1 | 25.1% | 10.1% | -0.75% | -23.4% | 18.4% | 19.8%
39 | COc1cc(Br)c2ncccc2c1 | 1.75% | -0.6% | 3.85% | 4.05% | 2.2% | -14.5%
